# How the values were obtained:
# Assay in all cases: DAPPL (digital affinity profiling via proximity ligation, sequencing); 10 mM Tris-HCl pH 7.5, 50 mM NaCl, 1 mM DTT, 4% glycerol, room temperature, 30 min; GST-TFs on glutathione beads, 16-mer random dsDNA library, 0.1% formaldehyde crosslink after washing; high values mean tight binding
# Conditions in all cases: protein: recombinant; tags: N-terminal GST; dsDNA, one strand shown
# FLI1 = target: T1, FLI1 (Homo sapiens, UniProt Q01543 1-452)
# T1 sequence: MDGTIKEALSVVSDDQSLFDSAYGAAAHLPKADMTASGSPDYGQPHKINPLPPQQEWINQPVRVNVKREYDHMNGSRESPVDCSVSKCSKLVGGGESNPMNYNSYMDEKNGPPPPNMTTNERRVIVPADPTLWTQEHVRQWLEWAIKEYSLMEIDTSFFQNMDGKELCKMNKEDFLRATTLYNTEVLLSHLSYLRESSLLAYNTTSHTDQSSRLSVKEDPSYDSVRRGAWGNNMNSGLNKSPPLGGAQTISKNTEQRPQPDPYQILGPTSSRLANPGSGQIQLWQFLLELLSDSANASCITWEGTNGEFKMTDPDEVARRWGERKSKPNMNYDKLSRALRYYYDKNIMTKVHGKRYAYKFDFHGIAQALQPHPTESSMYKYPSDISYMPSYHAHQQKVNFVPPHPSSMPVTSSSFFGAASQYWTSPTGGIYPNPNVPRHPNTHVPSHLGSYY
# How it was run: (§1)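 Binding signal is given per hexamer as its read frequency for a factor divided by its frequency in the tag-only sample. GST-fused human transcription factors were expressed in yeast, captured on glutathione beads, barcoded with DNA and pooled with that sample, then incubated with 200 nmole of a 16-mer random double-stranded DNA library in Tris/NaCl/DTT/glycerol buffer for 30 min at room temperature. The pools were then washed, crosslinked, proximity-ligated, amplified by PCR and sequenced on an Illumina NextSeq500.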
# ELK1 = target: T2, ELK1 (Homo sapiens, UniProt P19419 1-428)
# T2 sequence: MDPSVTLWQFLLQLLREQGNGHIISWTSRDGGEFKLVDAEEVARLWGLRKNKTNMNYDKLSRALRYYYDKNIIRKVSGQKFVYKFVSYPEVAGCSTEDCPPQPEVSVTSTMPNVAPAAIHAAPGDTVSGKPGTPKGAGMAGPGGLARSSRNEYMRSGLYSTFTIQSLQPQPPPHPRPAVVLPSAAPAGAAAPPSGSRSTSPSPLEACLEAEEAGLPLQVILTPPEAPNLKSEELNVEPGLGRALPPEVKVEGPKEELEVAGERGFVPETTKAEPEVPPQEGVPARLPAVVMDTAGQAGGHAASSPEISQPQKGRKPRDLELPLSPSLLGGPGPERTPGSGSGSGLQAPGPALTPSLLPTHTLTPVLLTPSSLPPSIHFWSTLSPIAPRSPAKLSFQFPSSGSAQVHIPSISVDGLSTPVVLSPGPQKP
# How it was run: as §1
# GABPA = target: T3, GABPA (Homo sapiens, UniProt Q06546 1-454)
# T3 sequence: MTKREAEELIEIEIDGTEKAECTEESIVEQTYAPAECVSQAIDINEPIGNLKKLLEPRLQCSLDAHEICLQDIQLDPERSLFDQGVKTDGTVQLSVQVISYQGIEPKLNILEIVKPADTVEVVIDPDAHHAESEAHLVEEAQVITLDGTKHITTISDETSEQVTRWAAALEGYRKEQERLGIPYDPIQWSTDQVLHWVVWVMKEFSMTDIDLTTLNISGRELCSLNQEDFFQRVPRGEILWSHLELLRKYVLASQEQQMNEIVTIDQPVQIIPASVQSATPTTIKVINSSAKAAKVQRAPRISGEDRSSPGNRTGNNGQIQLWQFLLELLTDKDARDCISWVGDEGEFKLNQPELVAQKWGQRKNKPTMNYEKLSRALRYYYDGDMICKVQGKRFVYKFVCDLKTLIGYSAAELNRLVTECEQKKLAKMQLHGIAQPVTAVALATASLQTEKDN
# How it was run: as §1
# ERG = target: T4, ERG (Homo sapiens, UniProt P11308 1-479)
# T4 sequence: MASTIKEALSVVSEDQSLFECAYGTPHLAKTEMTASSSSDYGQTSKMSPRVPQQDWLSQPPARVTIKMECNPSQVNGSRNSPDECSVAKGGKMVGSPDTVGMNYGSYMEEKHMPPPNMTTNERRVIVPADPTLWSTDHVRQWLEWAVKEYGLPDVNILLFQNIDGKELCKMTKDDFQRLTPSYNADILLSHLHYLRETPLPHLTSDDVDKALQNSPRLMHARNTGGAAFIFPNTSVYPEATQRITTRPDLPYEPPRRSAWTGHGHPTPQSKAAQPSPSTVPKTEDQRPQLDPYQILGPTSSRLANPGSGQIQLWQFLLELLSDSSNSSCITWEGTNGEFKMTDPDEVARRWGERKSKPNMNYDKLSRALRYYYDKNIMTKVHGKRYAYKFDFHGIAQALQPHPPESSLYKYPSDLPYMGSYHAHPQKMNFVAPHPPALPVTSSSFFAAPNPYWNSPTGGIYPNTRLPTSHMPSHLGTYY
# How it was run: as §1
# ELF1 = ELF1 (Homo sapiens, UniProt P32519 1-619)
# Chain of ELF1 (P32519 whole entry): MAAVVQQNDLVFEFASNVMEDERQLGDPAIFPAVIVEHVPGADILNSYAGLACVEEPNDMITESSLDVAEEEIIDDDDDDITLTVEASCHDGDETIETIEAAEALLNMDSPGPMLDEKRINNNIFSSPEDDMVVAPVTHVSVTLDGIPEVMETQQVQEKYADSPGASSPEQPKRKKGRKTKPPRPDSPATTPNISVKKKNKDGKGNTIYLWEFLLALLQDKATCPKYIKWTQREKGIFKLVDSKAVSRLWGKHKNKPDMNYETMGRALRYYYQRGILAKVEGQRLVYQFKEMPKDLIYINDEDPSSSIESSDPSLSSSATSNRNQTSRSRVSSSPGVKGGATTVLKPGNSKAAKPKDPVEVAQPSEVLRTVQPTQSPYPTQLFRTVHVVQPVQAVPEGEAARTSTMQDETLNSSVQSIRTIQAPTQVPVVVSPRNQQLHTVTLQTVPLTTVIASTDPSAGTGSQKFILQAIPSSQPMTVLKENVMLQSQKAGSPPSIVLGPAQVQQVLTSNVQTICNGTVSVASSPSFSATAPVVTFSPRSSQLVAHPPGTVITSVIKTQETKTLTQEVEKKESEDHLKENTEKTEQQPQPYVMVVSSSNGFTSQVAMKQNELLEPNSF
# How it was run: as §1
# EHF = target: T5, EHF (Homo sapiens, UniProt Q9NZC4 1-300)
# T5 sequence: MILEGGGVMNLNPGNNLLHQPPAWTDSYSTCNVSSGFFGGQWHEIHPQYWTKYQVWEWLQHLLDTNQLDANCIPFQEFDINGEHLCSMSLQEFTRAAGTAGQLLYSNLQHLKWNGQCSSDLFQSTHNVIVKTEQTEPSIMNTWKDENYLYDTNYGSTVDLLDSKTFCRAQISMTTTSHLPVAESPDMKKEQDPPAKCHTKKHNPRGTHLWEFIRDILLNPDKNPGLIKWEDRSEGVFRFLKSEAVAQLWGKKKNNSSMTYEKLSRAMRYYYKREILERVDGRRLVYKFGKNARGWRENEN
# How it was run: as §1
# SPI1 = SPI1 (Homo sapiens, UniProt P17947 1-270)
# How it was run: as §1
# SPIB = SPIB (Homo sapiens, UniProt Q01892 1-262)
# Chain of SPIB (Q01892 whole entry): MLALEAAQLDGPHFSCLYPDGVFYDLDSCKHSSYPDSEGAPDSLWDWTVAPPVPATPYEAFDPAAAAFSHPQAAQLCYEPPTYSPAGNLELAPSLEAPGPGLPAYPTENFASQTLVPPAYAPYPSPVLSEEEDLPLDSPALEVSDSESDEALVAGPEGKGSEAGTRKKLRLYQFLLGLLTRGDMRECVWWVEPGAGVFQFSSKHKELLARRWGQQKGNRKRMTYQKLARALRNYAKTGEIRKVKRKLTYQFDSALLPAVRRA
# How it was run: as §1
# ELK3 = target: T6, ELK3 (Homo sapiens, UniProt P41970 1-407)
# T6 sequence: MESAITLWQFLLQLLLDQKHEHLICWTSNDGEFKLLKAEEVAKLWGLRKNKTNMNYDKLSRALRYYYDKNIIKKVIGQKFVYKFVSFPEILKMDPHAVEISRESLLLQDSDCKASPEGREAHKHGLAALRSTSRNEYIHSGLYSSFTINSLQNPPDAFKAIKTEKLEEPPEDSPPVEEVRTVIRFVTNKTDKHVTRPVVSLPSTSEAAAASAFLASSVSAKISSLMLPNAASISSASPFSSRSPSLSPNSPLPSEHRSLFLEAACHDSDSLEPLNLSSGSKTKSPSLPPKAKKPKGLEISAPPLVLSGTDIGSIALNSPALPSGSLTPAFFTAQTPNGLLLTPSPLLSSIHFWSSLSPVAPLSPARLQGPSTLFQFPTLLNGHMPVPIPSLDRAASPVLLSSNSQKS
# How it was run: as §1
# FEV = target: T7, FEV (Homo sapiens, UniProt Q99581 1-238)
# T7 sequence: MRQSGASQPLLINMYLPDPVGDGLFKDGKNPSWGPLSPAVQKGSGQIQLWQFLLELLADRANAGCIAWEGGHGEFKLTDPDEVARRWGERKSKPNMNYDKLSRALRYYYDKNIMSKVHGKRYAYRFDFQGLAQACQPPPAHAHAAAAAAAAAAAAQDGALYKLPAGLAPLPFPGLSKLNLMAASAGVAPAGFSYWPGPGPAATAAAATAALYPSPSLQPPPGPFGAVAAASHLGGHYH
# How it was run: as §1
# ETV5 = ETV5 (Homo sapiens, UniProt P41161 1-510)
# Chain of ETV5 (P41161 whole entry): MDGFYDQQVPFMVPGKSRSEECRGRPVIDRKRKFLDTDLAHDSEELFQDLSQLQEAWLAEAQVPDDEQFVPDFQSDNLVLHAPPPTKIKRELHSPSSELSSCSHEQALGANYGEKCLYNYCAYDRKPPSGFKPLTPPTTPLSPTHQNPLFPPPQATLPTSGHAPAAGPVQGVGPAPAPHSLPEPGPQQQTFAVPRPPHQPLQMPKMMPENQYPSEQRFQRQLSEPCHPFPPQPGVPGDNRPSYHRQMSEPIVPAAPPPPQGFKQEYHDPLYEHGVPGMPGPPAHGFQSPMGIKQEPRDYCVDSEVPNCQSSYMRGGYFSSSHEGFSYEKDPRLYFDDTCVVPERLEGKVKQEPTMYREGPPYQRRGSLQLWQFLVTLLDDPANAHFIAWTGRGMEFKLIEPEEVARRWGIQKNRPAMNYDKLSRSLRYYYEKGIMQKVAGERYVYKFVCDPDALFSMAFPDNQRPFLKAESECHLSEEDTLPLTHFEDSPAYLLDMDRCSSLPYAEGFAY
# How it was run: as §1
# SPIC = target: T8, SPIC (Homo sapiens, UniProt Q8N5J4 1-248)
# T8 sequence: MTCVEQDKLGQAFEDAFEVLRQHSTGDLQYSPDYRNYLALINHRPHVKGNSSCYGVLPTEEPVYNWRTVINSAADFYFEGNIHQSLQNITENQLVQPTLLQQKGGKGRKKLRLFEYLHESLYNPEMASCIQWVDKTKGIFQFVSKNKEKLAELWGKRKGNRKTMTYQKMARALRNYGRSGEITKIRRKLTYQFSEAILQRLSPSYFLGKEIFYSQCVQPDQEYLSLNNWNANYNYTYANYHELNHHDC
# How it was run: as §1
# ELF4 = ELF4 (Homo sapiens, UniProt Q99607 1-663)
# Chain of ELF4 (Q99607 whole entry): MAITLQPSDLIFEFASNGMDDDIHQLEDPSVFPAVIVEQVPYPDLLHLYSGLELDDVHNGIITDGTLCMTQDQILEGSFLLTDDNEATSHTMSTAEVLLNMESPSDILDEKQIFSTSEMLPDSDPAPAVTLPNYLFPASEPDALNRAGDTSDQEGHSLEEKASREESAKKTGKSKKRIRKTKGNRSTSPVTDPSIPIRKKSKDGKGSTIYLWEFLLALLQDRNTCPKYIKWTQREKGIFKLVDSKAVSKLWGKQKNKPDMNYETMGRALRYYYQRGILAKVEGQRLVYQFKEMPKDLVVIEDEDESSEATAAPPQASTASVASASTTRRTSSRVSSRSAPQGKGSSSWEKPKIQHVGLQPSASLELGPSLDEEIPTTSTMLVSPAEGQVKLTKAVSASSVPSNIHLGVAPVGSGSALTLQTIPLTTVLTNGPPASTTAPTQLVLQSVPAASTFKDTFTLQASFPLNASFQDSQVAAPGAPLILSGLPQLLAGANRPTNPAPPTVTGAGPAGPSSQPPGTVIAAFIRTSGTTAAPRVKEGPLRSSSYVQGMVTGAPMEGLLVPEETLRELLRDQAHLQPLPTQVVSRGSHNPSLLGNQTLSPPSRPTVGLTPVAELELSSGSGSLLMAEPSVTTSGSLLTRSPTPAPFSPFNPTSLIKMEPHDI
# How it was run: as §1
# ETV1 = ETV1 (Homo sapiens, UniProt P50549 1-477)
# Chain of ETV1 (P50549 whole entry): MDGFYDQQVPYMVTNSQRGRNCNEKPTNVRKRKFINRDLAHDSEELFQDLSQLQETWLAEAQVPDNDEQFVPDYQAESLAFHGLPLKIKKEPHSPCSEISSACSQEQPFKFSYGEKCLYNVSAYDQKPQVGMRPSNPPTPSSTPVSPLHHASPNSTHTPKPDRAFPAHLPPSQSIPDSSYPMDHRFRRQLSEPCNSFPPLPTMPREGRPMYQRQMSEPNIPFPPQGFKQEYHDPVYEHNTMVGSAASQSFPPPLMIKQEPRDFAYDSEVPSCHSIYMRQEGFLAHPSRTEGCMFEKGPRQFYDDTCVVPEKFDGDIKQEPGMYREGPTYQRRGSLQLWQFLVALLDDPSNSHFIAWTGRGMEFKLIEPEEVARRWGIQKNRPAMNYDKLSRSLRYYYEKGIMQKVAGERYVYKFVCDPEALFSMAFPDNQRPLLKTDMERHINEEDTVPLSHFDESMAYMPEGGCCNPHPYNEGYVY
# How it was run: as §1
# ETV3L = target: T9, ETV3L (Homo sapiens, UniProt Q6ZN32 1-361)
# T9 sequence: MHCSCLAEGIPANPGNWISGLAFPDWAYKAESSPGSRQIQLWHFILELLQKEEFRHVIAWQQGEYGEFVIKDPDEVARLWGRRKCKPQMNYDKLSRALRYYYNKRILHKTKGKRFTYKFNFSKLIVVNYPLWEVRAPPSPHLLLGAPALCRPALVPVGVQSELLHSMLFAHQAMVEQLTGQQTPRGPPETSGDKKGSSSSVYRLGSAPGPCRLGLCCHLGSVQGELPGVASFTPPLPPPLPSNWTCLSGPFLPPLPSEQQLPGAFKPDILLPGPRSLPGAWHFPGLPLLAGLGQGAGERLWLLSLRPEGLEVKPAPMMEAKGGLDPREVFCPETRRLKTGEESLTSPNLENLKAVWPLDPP
# How it was run: as §1
# ETS2 = target: T10, ETS2 (Homo sapiens, UniProt P15036 1-469)
# T10 sequence: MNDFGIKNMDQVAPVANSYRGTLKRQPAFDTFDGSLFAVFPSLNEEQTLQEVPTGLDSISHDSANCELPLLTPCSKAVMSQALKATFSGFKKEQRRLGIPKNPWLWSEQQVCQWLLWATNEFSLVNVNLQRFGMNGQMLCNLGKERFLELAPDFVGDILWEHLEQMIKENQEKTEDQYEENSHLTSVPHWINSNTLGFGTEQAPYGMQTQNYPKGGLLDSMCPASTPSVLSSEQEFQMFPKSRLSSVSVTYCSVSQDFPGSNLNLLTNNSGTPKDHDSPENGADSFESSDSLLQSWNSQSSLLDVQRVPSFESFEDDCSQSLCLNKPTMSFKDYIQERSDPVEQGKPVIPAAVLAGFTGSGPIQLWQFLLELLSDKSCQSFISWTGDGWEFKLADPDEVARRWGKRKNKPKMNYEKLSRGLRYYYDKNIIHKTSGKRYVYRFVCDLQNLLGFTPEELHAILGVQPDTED
# How it was run: as §1
# ELF5 = target: T11, ELF5 (Homo sapiens, UniProt Q9UKW6-2 1-255)
# T11 sequence: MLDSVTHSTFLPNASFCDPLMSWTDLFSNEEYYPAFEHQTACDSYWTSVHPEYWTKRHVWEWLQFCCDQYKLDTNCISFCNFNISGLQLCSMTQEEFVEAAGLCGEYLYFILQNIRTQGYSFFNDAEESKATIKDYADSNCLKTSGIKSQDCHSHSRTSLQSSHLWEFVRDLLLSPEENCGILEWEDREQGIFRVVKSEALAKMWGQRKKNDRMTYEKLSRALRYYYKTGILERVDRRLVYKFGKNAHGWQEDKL
# How it was run: as §1
# ETV3 = target: T12, ETV3 (Homo sapiens, UniProt P41162-2 1-143)
# T12 sequence: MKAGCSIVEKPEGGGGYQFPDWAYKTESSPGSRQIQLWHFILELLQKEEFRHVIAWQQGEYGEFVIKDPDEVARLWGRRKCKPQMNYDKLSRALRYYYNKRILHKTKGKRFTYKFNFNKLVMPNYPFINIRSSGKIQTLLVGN
# How it was run: as §1
# ETV6 = ETV6 (Homo sapiens, UniProt P41212 1-452)
# Chain of ETV6 (P41212 whole entry): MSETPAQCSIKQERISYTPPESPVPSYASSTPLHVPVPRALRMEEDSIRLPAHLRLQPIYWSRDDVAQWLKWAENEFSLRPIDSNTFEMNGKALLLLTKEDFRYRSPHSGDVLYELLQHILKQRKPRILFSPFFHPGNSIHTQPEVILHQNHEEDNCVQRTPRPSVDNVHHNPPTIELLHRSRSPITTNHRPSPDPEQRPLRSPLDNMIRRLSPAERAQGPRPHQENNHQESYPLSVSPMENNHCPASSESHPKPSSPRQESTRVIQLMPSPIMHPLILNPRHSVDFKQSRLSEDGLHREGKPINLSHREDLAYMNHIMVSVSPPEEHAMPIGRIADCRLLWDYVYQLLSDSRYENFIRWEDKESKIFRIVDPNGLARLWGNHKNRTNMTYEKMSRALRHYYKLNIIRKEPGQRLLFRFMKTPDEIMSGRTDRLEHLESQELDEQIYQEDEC
# How it was run: as §1
sequence,measurement,setting,value
CGGAAC,binding signal,FLI1,"1.16 fold enrichment (6-mer frequency, TF over GST control)"
same,binding signal,ELK1,"1.18 fold enrichment (6-mer frequency, TF over GST control)"
same,binding signal,GABPA,"1.05 fold enrichment (6-mer frequency, TF over GST control)"
same,binding signal,ERG,"1.22 fold enrichment (6-mer frequency, TF over GST control)"
same,binding signal,ELF1,"1.04 fold enrichment (6-mer frequency, TF over GST control)"
same,binding signal,EHF,"1.2 fold enrichment (6-mer frequency, TF over GST control)"
same,binding signal,SPI1,"1.29 fold enrichment (6-mer frequency, TF over GST control)"
same,binding signal,SPIB,"1.29 fold enrichment (6-mer frequency, TF over GST control)"
same,binding signal,ELK3,"1.21 fold enrichment (6-mer frequency, TF over GST control)"
same,binding signal,FEV,"1.16 fold enrichment (6-mer frequency, TF over GST control)"
same,binding signal,ETV5,"1.29 fold enrichment (6-mer frequency, TF over GST control)"
same,binding signal,SPIC,"1.09 fold enrichment (6-mer frequency, TF over GST control)"
same,binding signal,ELF4,"1.04 fold enrichment (6-mer frequency, TF over GST control)"
same,binding signal,ETV1,"1.23 fold enrichment (6-mer frequency, TF over GST control)"
same,binding signal,ETV3L,"1.11 fold enrichment (6-mer frequency, TF over GST control)"
same,binding signal,ETS2,"1.18 fold enrichment (6-mer frequency, TF over GST control)"
same,binding signal,ELF5,"1.3 fold enrichment (6-mer frequency, TF over GST control)"
same,binding signal,ETV3,"1.31 fold enrichment (6-mer frequency, TF over GST control)"
same,binding signal,ETV6,"1.12 fold enrichment (6-mer frequency, TF over GST control)"

# From article PMC7862700, “An all-to-all approach to the identification of sequence-specific readers for epigenetic DNA modifications on cytosine”
